Data reported in PubChem BioAssay AID1233 (SRMLSC, 2008).
Potency and affinity values are given separately. Values without a mark were called inactive.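 How the source made its calls: active means a dose-response curve fit returns a half-maximal inhibitory concentration, extrapolated values included; inactive means the fit returns no such concentration.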

biological target: HMG-CoA reductase [Enterococcus faecalis] (UniProt Q9FD70); assay: class II HMG-CoA reductase inhibition potency – biochemical, Enterococcus faecalis, confirmation (AID 1233);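 further: 0% = full reaction carrier wells and 100% = background wells lacking mevalonate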; settings: purified E. faecalis HMGR, NADPH absorbance 340 nm kinetics; series mostly up to 100 µM; inhibition: at the top concentration

Point of comparison: O=C(CC(=O)NN=C1CCCCCC1)NCc1cccnc1, “inhibition” value -5.13%. Against it:
- Cc1nc2c([nH]1)C1(CCN(Cc3ccccc3)CC1)C(C#N)=C(N)O2 — higher, 10.2%
- CCCCCCCCNC(=S)NCCN1CCCCC1 — lower, -6.35%
- Brc1ccc(/C=N/Nc2ncnc3c2cnn3Cc2ccccc2)cc1 — lower, -21.9%
- CCOC(=O)c1ccc(N(C(=O)c2cnccn2)C(C(=O)NC2CCCCC2)c2cn(C)nc2C)cc1 (stereo not drawn) — lower, -9.54%
- Cn1c(SCC(=O)N2CCCC2)nnc1-c1ccc(S(=O)(=O)N2CCCC2)cc1 — higher, -0.88%
- CC(=O)Nc1ccc(Cc2nc3ccccc3[nH]2)cc1 — higher, -3.93%
- C=CCOC(=O)c1sc(NC(=O)c2ccco2)nc1C — higher, 1.77%
- Cc1ccc(N2CCN(C(=O)c3ccccc3NC(=O)/C=C\C(=O)O)CC2)cc1 — higher, -3.89%
- S=c1[nH]c2cc(Cl)ccc2s1 — higher, -0.06%
- CCOc1ccc(CN2CCN(Cc3cc4ccccc4[nH]3)CC2CCO)cc1 (stereo not drawn) — higher, -1.61%
- Cc1cccc(NC(=O)CSc2ccc(-c3ccc4c(c3)OCO4)nn2)c1C — lower, -26.3%
- Cc1ccc(S(=O)(=O)N2CCCC2C(=O)Nc2nc3ccccc3s2)cc1 (stereo not drawn) — higher, -3.26%
- CCOC(=O)c1sc(NC(=O)CSc2nccc(C)n2)nc1C — lower, -13.7%
- Cc1cccc(C(=O)N2CCC(=O)N(C(COCc3ccccc3)Cc3ccccc3)CC2)c1 (stereo not drawn) — higher, -2.57%
- COc1ccc(N2CC(C(=O)NCCc3ccc(OC)c(OC)c3)CC2=O)cc1 (stereo not drawn) — higher, -0.35%
- O=C(COc1cccc(NC(=O)c2ccco2)c1)c1ccc(F)cc1 — higher, 1.51%
- O=C(NC(=S)N(CC1CCC1)CC1CCCO1)c1cccc([N+](=O)[O-])c1 (stereo not drawn) — lower, -6.67%
- NC(=S)NNC(=O)c1cccc(Br)c1 — lower, -10.2%
- O=C(CCCN1C(=O)/C(=C\c2cccs2)SC1=S)Nc1ccccn1 — higher, -5.05%
- O=C(CCc1ccccc1)Nc1ncc2c(n1)CCCC2=O — higher, -1.28%
- Clc1ccc2c(c1)C(c1cccs1)=NNC(c1cccnc1)=N2 — higher, -2.29%
- COc1ccc(OC)c(-n2nnnc2SCC(=O)Nc2ccccc2N2CCOCC2)c1 — lower, -5.58%
- CN(CCO)c1cc(NCCCN2CCC(Cc3ccccc3)CC2)c2nonc2c1[N+](=O)[O-] — lower, -6.33%
- CC(C)N(C(=O)Cn1cnc2cc([N+](=O)[O-])ccc2c1=O)C(C)C — higher, -1.92%
- O=C(COC(=O)c1cc([N+](=O)[O-])ccc1NCCO)c1ccc(Cl)cc1 — higher, -0.58%
- CC(=O)Nc1ccc2c(c1)OCCO2 — higher, -4.59%
- COc1cc(S(=O)(=O)N2CCC(c3nc4ccccc4s3)CC2)ccc1S(=O)(=O)NC1CCCC1 — lower, -5.67%
- C=CCN1CCN(C(c2cc(OC)ccc2OC)c2nnnn2CC2CCCO2)CC1 (stereo not drawn) — higher, 0.95%
- COc1ccc(N2C(=O)C3C4C=CC(C5CC45)C3C2=O)c([N+](=O)[O-])c1 (stereo not drawn) — higher, -1.92%
- Cc1ccc(/C=C/C(=O)O)cc1S(=O)(=O)NCCCO — lower, -7.91%
- CCOc1ccccc1C(=O)NC1CCN(Cc2nnnn2C2CCCC2)CC1 — higher, -1.25%
- COc1ccc(C[C@H]2COC(=O)[C@@H]2Cc2ccc(OC3OC(CO)C(O)C(O)C3O)c(OC)c2)cc1OC (stereo partly drawn) — lower, -5.86%
- COc1ccc(-c2c(N)n[nH]c2C)cc1OC — lower, -6.91%
- Brc1c(NC2=NCCN2)ccc2nccnc12 — higher, -4.78%
- Cc1cc(=O)[nH]c(SCC(=O)C23CC4CC(CC(C4)C2)C3)c1C#N — higher, 0.65%
- CCC1Oc2ccccc2N(CC(=O)NCc2ccco2)C1=O (stereo not drawn) — lower, -6.06%
- CCN(CC)Cc1c(C(=O)N2CCc3ccccc3C2)nc2ccc(Cl)cn12 — lower, -7.8%
